This passage reports max response, negative = inhibition and Potency results from PubChem BioAssay AID720504 (National Center for Advancing Translational Sciences (NCATS), 2013).

Molecules are shown by their SMILES. Out of some 360,000 compounds screened, about 10,000 (2.8%) were called active. About 4% were inconclusive and are not listed. The call rests on the fitted dose curve; in most records, active means well fitted inhibition curve with a large enough effect; inconclusive means small, poorly fitted or top-dose-only effect; inactive means flat fitted curve, though single readings scatter. Shown is part of a subset that was picked to be rich in actives.
On the % scale 0 is the no-effect control and ±100 the full control effect; potency means the concentration at half of the fitted maximal effect.

In this test the target is Serine/threonine-protein kinase PLK1 (Homo sapiens) (UniProt P53350). As to the kind of experiment: qHTS for Inhibitors of PLK1-PDB (polo-like kinase 1 - polo-box domain): Primary Screen. Further: nearly all actives have a fitted effect of over 65% in size. On max response, negative = inhibition: series mostly up to about 57 µM. Conditions: Plk1 PBD binding of FITC phosphopeptide, fluorescence polarization. A general note: Quantitative high-throughput screening tests each substance at several concentrations.
Sequence of Serine/threonine-protein kinase PLK1 (Homo sapiens) (P53350 whole entry, looked up, the tested form may be a part): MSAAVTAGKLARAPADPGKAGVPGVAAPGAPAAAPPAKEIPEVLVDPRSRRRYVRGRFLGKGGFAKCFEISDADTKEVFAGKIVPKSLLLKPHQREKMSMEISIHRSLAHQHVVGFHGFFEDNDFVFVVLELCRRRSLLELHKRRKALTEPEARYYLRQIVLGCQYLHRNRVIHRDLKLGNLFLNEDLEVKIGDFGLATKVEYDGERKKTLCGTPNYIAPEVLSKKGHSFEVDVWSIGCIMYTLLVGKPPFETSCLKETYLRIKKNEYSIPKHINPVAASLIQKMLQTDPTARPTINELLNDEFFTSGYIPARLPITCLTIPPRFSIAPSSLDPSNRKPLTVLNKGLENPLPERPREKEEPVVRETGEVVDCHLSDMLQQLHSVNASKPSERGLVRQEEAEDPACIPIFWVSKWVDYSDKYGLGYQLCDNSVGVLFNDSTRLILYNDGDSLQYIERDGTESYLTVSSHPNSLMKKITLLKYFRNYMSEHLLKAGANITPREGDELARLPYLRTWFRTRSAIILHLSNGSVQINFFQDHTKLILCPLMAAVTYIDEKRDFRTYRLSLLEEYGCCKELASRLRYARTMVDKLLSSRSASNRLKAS
As to `CO[C@@H]1CN(C)C(=O)c2cc(NC(=O)Nc3cc(F)ccc3F)ccc2OC[C@H](C)N(C(=O)c2ccccn2)C[C@@H]1C`, the max response, negative = inhibition was -4.19% (inactive). `CCCCCCCCN1C(=O)[C@H](CC(=O)NCc2cccc3ccccc23)C[C@@]2(C(=O)OC)CCCCC=C12`: the max response, negative = inhibition was -2.64% (inactive). Still for that read-out and setting: the figure for `Clc1ccc(-c2cccc3nccn23)cc1` is -1.38% (inactive). In the case of `O=C(CSc1nc2ccccc2o1)N/N=C/c1ccccc1C(=O)O`, the Potency was 26.7 µM (active). Consider `COC(=O)c1ccccc1N=NNc1ccc([N+](=O)[O-])cc1`, for which the max response, negative = inhibition was 0.193% (inactive).

Regarding `CCOc1ccc(NC(=O)c2cc(C)nc3ccccc23)cc1`, the max response, negative = inhibition was -0.67% (inactive). On the same count and under the same terms, the figure for `CC(C)CCN1CCN(Cc2ccc(C(F)(F)F)cc2)CC1CCO` (stereo unspecified) is 4.35% (inactive); for `CCc1nc2c(OCc3cccc(OC)c3)cccn2c1N(C)C(=O)C(C)C` it is -12% (inactive); for `CCCCc1nc2ccc(F)cc2cc1C` it is -7.86% (inactive). Turning to `O=[N+]([O-])c1ccc(CN2CC(N3CC=CC3)CS2(=O)=O)cc1` (stereo unspecified), the max response, negative = inhibition is -4.83% (inactive).

Consider `Cc1ccc(S/C(=N\S(=O)(=O)c2ccc(Cl)cc2)c2ccccc2)cc1`, for which the Potency is 2.67 µM (active). For the molecule `CC(C)Oc1ccc(CCc2n[nH]c(=S)n2Cc2ccccc2)cc1`, the max response, negative = inhibition is -8.99% (inactive). Still for that read-out and setting: the same measure for `CCCCNC(=O)C[C@@H]1C[C@@]2(C(=O)OCC)CCC=C2N(Cc2ccco2)C1=O`: -10.8% (inactive); for `Fc1ccc(COc2ccc(-c3nnco3)cc2)cc1`: 2.81% (inactive); for `CN1CCn2cnc(C(=O)NCC(=O)OC(C)(C)C)c2C1=O`: -1.56% (inactive). On to `CC1(C(=O)NS(=O)(=O)c2cccc(OC(F)F)c2)CCN1C(=O)C1CC1` (stereo unspecified), for which the max response, negative = inhibition was 3.22% (inactive). Regarding `COc1ccc(-c2nc3ccc(Br)cn3c2Cc2ccc(C)cc2)cc1OC`, the max response, negative = inhibition was -11% (inactive). Still for that read-out and setting: the same measure for `O=C(CSc1n[nH]c(-c2cccnc2)n1)Nc1ccnc2ccccc12`: -8.72% (inactive); for `Cc1ccc(-c2nc3c(C)cc(Br)cn3c2Cc2ccccc2)cc1`: -13.2% (inactive). On to `COCOc1cccc(CN2CCC(C)(Oc3ccc(SC)cc3)C2)c1` (stereo unspecified), for which the max response, negative = inhibition is -0.463% (inactive). The same measure, in the same setting: the same measure for `Cc1ccc(Cc2c(-c3ccccc3)nc3ccc(Cl)cn23)cc1`: -1.42% (inactive). For the molecule `COc1ccc(CC(N)c2csc(NC(=O)Nc3ccc(C(C)C)cc3)n2)cc1` (stereo unspecified), the max response, negative = inhibition is -5.6% (inactive). The same measure, in the same setting: the same measure for `Nc1nnc(SCC(=O)Nc2ccc3nc(SCC(=O)Nc4ccccc4)sc3c2)s1`: 2.76% (inactive); for `OCCc1ccc(NCCc2ccco2)cc1`: -4.52% (inactive); for `CN1OC[C@@H]2CN(C(=O)c3cccc4ccccc34)[C@H](c3ccc(N4CCCCC4)cc3)C[C@@H]21`: -3.91% (inactive).

Consider `NC(c1ccccc1)c1csc(NC(=O)Nc2cccc(C(F)(F)F)c2)n1` (stereo unspecified), for which the max response, negative = inhibition was -4.96% (inactive). Still for that read-out and setting: the same measure for `CCCCCn1nnnc1-c1nc2cc3ccccc3cc2[nH]c1=O`: -6.28% (inactive). The same measure, in the same setting: the same measure for `O=C(NNC(=O)c1ccccc1[N+](=O)[O-])Nc1ccccc1C(F)(F)F`: -9.97% (inactive); for `CCN(CC)CCn1c2c(c(SCC(=O)Nc3nc4ccccc4s3)nc1=O)CCCC2`: -2.27% (inactive).

Consider `O=C1Nc2cc(C(=O)N3CCN(c4ccc(F)cc4)CC3)ccc2NC1CSCc1cccc(F)c1` (stereo unspecified), for which the Potency was 29.9 µM (active). In the case of `CN(C)c1ccc(/C=N/NC(=O)C(O)c2ccc(Br)cc2)cc1` (stereo unspecified), the max response, negative = inhibition is -14.9% (inactive). Same read-out and setting: the figure for `Cc1ccc(CCNC(=O)CN2C(=O)CSc3ccc(S(=O)(=O)N4CCOCC4)cc32)cc1` is -9.68% (inactive). For the molecule `COC(=O)c1cc(N2CCNCC2)nc2ccccc12`, the Potency was 23.8 µM (active). Turning to `CN(C)CCCOc1ccc(-c2ccc3nccn3c2)cn1`, the max response, negative = inhibition was -0.941% (inactive).

Consider `CCOC(=O)c1c(NC(=O)C(C)Sc2c[nH]c3ccccc23)sc2c1CCC2` (stereo unspecified), for which the max response, negative = inhibition was -20.8% (inactive).

`Cc1cc(C)nc(S/C=C/C(=O)c2ccccc2)n1`: the Potency was 2.99 µM (active). Turning to `Fc1ccc(OCc2nn3c(Cn4nnc5ccccc54)nnc3s2)cc1`, the Potency was 11.9 µM (active). Turning to `CC(=O)C[C@@H]1OC[C@H](C)N1S(=O)(=O)c1ccc(C)cc1`, the max response, negative = inhibition is -5.26% (inactive). Turning to `O=C(c1ccc(CS(=O)Cc2ccccc2Cl)o1)N1CCN(c2ccccc2)CC1` (stereo unspecified), the max response, negative = inhibition was -18.2% (inactive). `C[C@@H](NC(=O)OC(C)(C)C)c1nnc(S(=O)(=O)Cc2ccccc2)o1`: the Potency is 13.4 µM (active). Turning to `O=C(O)CC/C(=C\c1cc2c(cc1Br)OCO2)c1nc2ccccc2s1`, the Potency is 23.8 µM (active). Turning to `Clc1c(OCCCn2ccnc2)ccc2ccccc12`, the max response, negative = inhibition was -25.1% (inactive). On the same count and under the same terms, the figure for `CCOc1cc(C(=S)N2CCOCC2)ccc1OS(=O)(=O)c1ccc(Br)cc1` is -16.5% (inactive); for `CCOc1cc(/C=N/NC(=O)c2c(C)nc3ccc(Cl)cn23)ccc1O` it is -0.787% (inactive). Still for that read-out and setting: the figure for `CC(=O)Nc1cccc(-c2cc(NC=O)c3ncc(-c4ccc(F)c(Cl)c4)n3c2)c1` is -21.6% (inactive); for `CC(=O)Nc1ccc2nc(NC(=O)CS(=O)(=O)c3ccc(F)cc3)sc2c1` it is -4.56% (inactive).
